DT40 TDP1 no CPT = qHTS for Inhibitors of human tyrosyl-DNA phosphodiesterase 1 (TDP1): qHTS in cells in absence of CPT | DT40 Tdp1-/- hTDP1 cells, no CPT, ATP luminescence, 48 h | AID 686978, 2013 | hit rate 15% among 420,000 | Potency, µM (doses to about 46.2 µM), inactives show at the top dose activity change, negative = growth inhibition, usual class: inhibitors; note: potency is the fitted concentration of half-maximal effect; nearly all actives have a fitted effect of over 55% in size
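Camptothecin absent (DMSO only). Human TDP1-complemented DT40 knockout cells, 400 cells/well, 37 °C for minimum 48 hr; ATP measured via CellTiter-Glo, 30 min dark incubation, luminescence.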
uPA surface inh = inhibitors of cell surface uPA generation | hit rate 0.31% among 330,000 | cell surface uPA generation assay, qHTS | AID 540303 | Potency, µM (series often up to 38.3 µM), for the others: at the top dose activity change, negative = inhibition, actives largely listed as inhibitors; active = well fitted inhibition curve with a large enough effect; inconclusive = small, poorly fitted or top-dose-only effect; inactive = no such curve, though single readings can be large or run the other way; tested in mouse RAW 264.7 cells; note: potency is the fitted concentration of half-maximal effect; nearly all actives have a fitted effect of over 55% in size
HT1080NT lethal = kills 2HG-producing HT-1080-NT fibrosarcoma cells; HT-1080-NT fibrosarcoma viability, CellTiter-Glo ATP luminescence, 48 h; AID 686970; hit rate 1.6% among 360,000; Potency, µM (top dose mostly 46.1 µM), inactives show top-dose activity, negative = less viability, hits mostly cytotoxic;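 note: NT is the 2HG producing partner of a matched IDH1 knockdown line; potency is the fitted concentration of half-maximal effect; 0% = DMSO-treated cells and -100% = media-only wells without cells; nearly all actives have a fitted effect of over 55% in size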
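750 cells/well, RPMI + 5% FBS; 2 h settle, compound pin-transfer, 48 h at 37 degrees C. CellTiter-Glo 10 min RT, luminescence. Normalized to DMSO and media-only wells.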
IL-1B inflam inh = blocks inflammasome-driven IL-1 beta release | THP-1 LPS/ATP IL-1B secretion, AlphaLISA, 16 h; hits give low values | activity change, % at 57.5 µM | hit rate 4.7% among 360,000 | AID 743279; in the data active = activity change below about -50%; inconclusive = mostly about -30% to -49%
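Secreted IL-1B measured by AlphaLISA bead assay after 16 h compound exposure of THP-1 cells; compounds (final up to 57.5 uM) added 1 h before LPS (250 ng/mL) and ATP (1.25 mM) stimulation; lower signal means less secretion.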
HT1080 IDH1KD tx = HT-1080 IDH1 knockdown cell toxicity (counter line) | HT-1080 IDH1 knockdown viability, ATP luminescence, 48 h | Potency, µM (series often up to 46.1 µM), without a hit: at the highest dose activity, negative = toxicity, most hits filed as cytotoxic | hit rate 2% among 360,000 | AID 686971;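 note: potency is the fitted concentration of half-maximal effect; 0% = DMSO wells and -100% = cell-free medium wells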
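In this qHTS, HT-1080 cells depleted of IDH1 are exposed for 48 h at 37 °C to compound titrations. Toxicity is scored from CellTiter-Glo luminescence, with DMSO as full viability and medium alone as none.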
DT40 TDP1 CPT = growth inhibition of DT40 Tdp1-/-;hTDP1 cells with camptothecin (screen for TDP1 inhibitors) | AID 686979 | hit rate 12% among 420,000 | chicken DT40 Tdp1-/-;hTDP1 cells + 20 nM CPT, ATP luminescence, 48 h | Potency, µM (highest dose often 46.2 µM), inactives show at the highest dose activity change, negative = growth inhibition, hits mostly inhibitors; note: potency is the fitted concentration of half-maximal effect; nearly all actives have a fitted effect of over 55% in size
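Cell growth measured by CellTiter-Glo luminescence after a minimum 48 h, 37 C compound exposure with 20 nM CPT in Tdp1-knockout DT40 cells stably expressing hTDP1, seeded 400/well; qHTS titration format.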
* hit, by the source's call; i = inactive; ? = inconclusive; / = no result given; [ ] = remark or other dose. Sampled rows, rich in hits. Any-hit rate of the full collection: about 19%. Unless noted, calls come from the whole dose curve; as a rule, active = well fitted curve in the direction sought with a large enough effect; inconclusive = small, poorly fitted or top-dose-only effect, or another doubt; inactive = no such curve, though single readings can be large; an effect the other way counts as inactive or inconclusive. Unless noted, % is set by controls: 0 for no effect and ±100 for the full control effect.

SMILES	DT40 TDP1 no CPT	uPA surface inh	HT1080NT lethal	IL-1B inflam inh	HT1080 IDH1KD tx	DT40 TDP1 CPT
CN(C)S(=O)(=O)c1ccc(Cl)c(C(=O)NC2CCCCCCC2)c1	?	4%	2%	-4	?	?
Cc1ccc2nc(COC(=O)c3cccnc3Cl)cc(=O)n2c1	-5%	/	12%	-7	-1%	2%
CN1CCN(Cc2cccc(Oc3ccccc3)c2)CC1	?	-4%	12%	-53*	0%[9.24 µM]	-14%
N#Cc1cnn(-c2nc3sc4c(c3c(=O)[nH]2)CCCC4)c1N	15µM*	2%	-8%	-14	-15%	21µM*
CCc1ccccc1NC(=O)CNC(=O)CSC(=S)N1CCCC1	1%	10%	12%	-5	7%	-13%
Cc1ccc(SCC(=O)c2c(C)nc3cc(C)ccn23)cc1	?	12%	8%	7	-7%	?
O=C(OCC(=O)N(c1ccccc1)C1CCCCC1)c1ccc(CO)cc1	?	8%	22%	5	3%	?
CCOc1ccc(/C=C/c2ccnc3ccccc23)cc1OCC	11µM*	/	/	/	/	10µM*
CCC(CC)C(=O)N(C)c1c(C)nc2c(OCC(=O)C(C)(C)C)cccn12	?	/	?	25	11%	-20%
COc1cccc(OC2(C)CCN(Cc3cccn3-c3nccs3)C2)c1 (stereo not drawn)	21µM*	/	-29%	9	-18%	23µM*
COc1ccc(Cc2noc(CN3CCN(Cc4cccc(Cl)c4)CC3)n2)cc1OC	10µM*	-5%	4%	-5	-12%	?
COC(=O)C1CCCCN1Cc1ccc2c(c1)CN(C(=O)c1ccc(C)s1)CCO2 (stereo not drawn)	-25%	/	/	/	/	3%[9.04 µM]
CCOC(=O)[C@]12CCC=C1N(Cc1ccc3c(c1)OCO3)C(=O)[C@H](CC(=O)N1CCC(c3ccccc3)CC1)C2	16µM*	/	-20%	?	?	?
Cc1ccc2nc(-c3cccc(Cl)c3)c(Nc3ccc4c(c3)OCO4)n2c1	-29%	/	/	/	/	?
COc1ccc(C2C=C(c3ccccc3)Nc3nc(NS(=O)(=O)c4ccc(C)cc4)nn32)cc1 (stereo not drawn)	-19%	/	/	/	/	-12%
Cc1cc(F)ccc1-c1cc(C(=O)NCC2CCCCC2)[nH]n1	?	/	-8%	?	-3%	21µM*
CC(C)(C)c1ccc(C(=O)NNc2cc(N3CCOCC3)nc(N3CCOCC3)n2)cc1	-23%	-4%	-24%	6	-14%	-3%
COC(=O)[C@@]12C[C@@H](CC(=O)N3CCC(c4ccccc4)CC3)C(=O)N(CCc3ccc(OC)c(OC)c3)C1=CCC(C)(C)C2	?	/	-28%	0	-21%	?
CCOC(=O)c1c(NC(=O)CSc2nnc(C)s2)sc2c1CCC(C)C2 (stereo not drawn)	21µM*	3%	-31%	-10	-7%[9.24 µM]	?
CC(=NCCc1c(C)[nH]c2ccc(OCc3ccccc3)cc12)C1=C(O)CC(c2ccccc2)CC1=O (stereo not drawn)	?	0%	-29%	9	-17%	?
CCSc1cc(N2CCOCC2)nc(-c2ccccc2)n1	-6%	3%	11%	12	12%	-8%
O=C(Cc1cccs1)N[C@@H]1C(=O)N2C(C(=O)[O-])=C(C[n+]3ccccc3)CS[C@H]12	-14%	/	/	/	/	-3%
CCCc1nnc(NC(=S)Nc2ccccc2)s1	3.3µM*	-1%	16%	-5	12%	4.6µM*
O=C(OCc1cc(=O)n2nc(-c3cccs3)sc2n1)c1ccccc1	-17%	/	/	/	/	7%
C[C@@H]1CN(Cc2ccc3c(c2)CN(Cc2cccn2-c2cccnc2)CCO3)C[C@H](C)O1	15µM*	/	/	/	/	-2%[9.04 µM]
SMILES	DT40 TDP1 no CPT	uPA surface inh	HT1080NT lethal	IL-1B inflam inh	HT1080 IDH1KD tx	DT40 TDP1 CPT
CN(C)CCN(Cc1ccco1)C(=O)c1cc2c(s1)-c1ccccc1OC2	16µM*	/	/	/	/	16µM*
OCCN(CCO)CC(O)COCCC12CC3CC(CC(C3)C1)C2 (stereo not drawn)	21µM*	2%	?	-29	?	?
COc1ccc(C2=NN(C(=O)CSc3nnc(-c4ccccc4F)o3)C(c3ccco3)C2)cc1 (stereo not drawn)	21µM*	-2%	-5%	9	-6%	?
Cc1ccc(-n2c(=O)[nH]c3c(C(N)=O)nc(-c4ccc(C)o4)nc32)cc1	13µM*	6%	-20%	14	?	9.2µM*
CCOCc1cc(CN2CCN(c3cccc(C(F)(F)F)c3)CC2)c(O)c2ncccc12	6.5µM*	/	/	/	/	6.5µM*
O=CNc1ccc(OC(=O)c2cncc(Br)c2)cc1	11%	-1%	5%	3	-1%	-5%
CSc1ccccc1OCc1cc(C(=O)N(Cc2nccn2C)C(C)C)no1	?	0%	10%	2	13%	18µM*
Cc1nn(-c2ccccc2)c2c1CC(=O)Nc1ccccc1-2	0.82µM*	-8%	?	27	?	0.65µM*
CCC1(c2ccc(Cl)cc2)NC(=O)N(CC(=O)NC2CCCC(C)C2C)C1=O (stereo not drawn)	26µM*	-8%	-27%	-53*	-28%	23µM*
CCOC(=O)c1[nH]c2c(c1-c1ccccc1)C(=O)CC(c1ccccc1)C2 (stereo not drawn)	?	?	1%	13	-13%	-26%
COc1cc(C(=O)OCC2CC(c3ccccc3)=NO2)cc(OC)c1OC (stereo not drawn)	?	0%	14%	-11	-11%	-4%
